Assay outcomes from PubChem BioAssay.
Rab9 prom act – qHTS Assay for Rab9 Promoter Activators | Huh7 Rab9 promoter-luciferase reporter, luminescence, 24 h | Potency, µM (titrated, usually from 9.22 µM), inactives show at the top dose activation, negative = inhibition, usual class: activators | 320,000 tested, 2.8% active; also: % of control where 0% means no effect; nearly all actives have a fitted effect of over 60% in size
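Huh7 cells stably carrying a Rab9 promoter-luciferase reporter, 1500 cells per well in OP-MEM I with 10% FBS, treated with compound 24 hours at 37C. Luciferase activity read by luminescence after 10 minutes with Amplite reagent.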
SMN2 splice enh – qHTS Assay for Enhancers of SMN2 Splice Variant Expression. 210,000 tested, 2.8% active. Potency, µM (titrated, usually from 46.1 µM), for the others: at the top dose activity change, positive = activation, most hits filed as activators. HEK293 SMN2-luciferase splicing reporter, luminescence, 30-36 h. AID 1458, 2008; also: % of control where 0% means no effect; nearly all actives have a fitted effect of over 55% in size
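HEK293 cells carry an SMN2 minigene-luciferase reporter in which exon 7 inclusion puts luciferase in frame. Cells were seeded at 2000 cells/well, attached for 10-12 hours, then exposed to compounds for 30-36 hours at 37C before ONE-Glo luminescence.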
ELG1 genotoxic – qHTS screen for small molecules that induce genotoxicity in human embryonic kidney (HEK293T) cells expressing luciferase-tagged ELG1. AID 504466, 2011. HEK293T ELG1-luciferase reporter, luminescence, 16 h. Potency, µM (doses to about 46 µM), without a hit: top-dose activity change, positive = activation, actives largely listed as activators. 330,000 tested, 1.3% active; also: % of control where 0% means no effect; nearly all actives have a fitted effect of over 60% in size
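Step 1: seed 2,000 HEK293T ELG1-luciferase cells per well. Step 2: add compound or DMSO, incubate 16 hr at 37 °C. Step 3: ONE-Glo, 30 min at room temperature, read luminescence.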
FLuc counter – qHTS profiling assay for firefly luciferase inhibitor/activator using purifed enzyme and Km concentrations of substrates (counterscreen for miR-21 project); Luciferin 4-monooxygenase (Photinus pyralis), P08659; Potency, µM (titrated, usually from 57.5 µM), for the others: top-dose activity change, negative = inhibition, hits mostly inhibitors; AID 588342, 2011; purified FLuc, Km substrates, luminescence inhibition; 360,000 tested, 6.9% active;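 also: plate controls were vehicle for no effect and reference inhibitor for full effect; nearly all actives have a fitted effect of over 55% in size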
Target sequence (P08659 whole entry, looked up): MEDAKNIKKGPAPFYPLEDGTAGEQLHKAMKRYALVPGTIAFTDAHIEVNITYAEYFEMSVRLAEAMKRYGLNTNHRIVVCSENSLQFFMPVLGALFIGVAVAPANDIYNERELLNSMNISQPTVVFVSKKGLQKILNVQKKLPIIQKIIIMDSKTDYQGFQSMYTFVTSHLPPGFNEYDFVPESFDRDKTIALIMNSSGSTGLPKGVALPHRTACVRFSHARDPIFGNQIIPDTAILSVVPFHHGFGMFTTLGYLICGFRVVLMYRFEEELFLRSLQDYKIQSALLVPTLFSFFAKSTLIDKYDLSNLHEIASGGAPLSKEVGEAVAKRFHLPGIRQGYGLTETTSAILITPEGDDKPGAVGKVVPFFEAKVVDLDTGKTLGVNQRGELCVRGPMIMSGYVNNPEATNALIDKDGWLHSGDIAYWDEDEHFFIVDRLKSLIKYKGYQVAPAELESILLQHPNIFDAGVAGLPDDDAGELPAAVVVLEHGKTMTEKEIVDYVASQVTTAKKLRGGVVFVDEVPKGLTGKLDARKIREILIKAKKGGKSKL
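Biochemical qHTS of compounds, final roughly 60 µM downward over six points, against 10 nM purified firefly luciferase using Km concentrations of substrates (10 uM D-luciferin, 10 uM ATP) in Tris acetate pH 7.5 buffer; luminescence output.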
NPC1 prom act – qHTS Assay for NPC1 Promoter Activators. Huh7 NPC1 promoter luciferase reporter, 24 h. 320,000 tested, 2.4% active. Potency, µM (top dose mostly 9.22 µM), for the others: at the top dose activation, hits mostly activators; also: % of control where 0% means no effect; nearly all actives have a fitted effect of over 60% in size
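Quantitative HTS used a cell-based reporter: Huh7 cells stably bearing the NPC1 promoter upstream of luciferase were treated with compounds for 24 h, and promoter activation was read as luminescence.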
Active calls of the source: *; ? = inconclusive; · = not tested or not shown; [ ] = another dose, or the depositor's remark. Only some compounds are listed: those with a hit (about 7.4% of all), similar ones and a draw of the others. Calls follow the shape of the dose curve; as a rule, active = well fitted curve in the direction sought with a large enough effect; inconclusive = small, poorly fitted or top-dose-only effect, or another doubt; inactive = no such curve, though single readings can be large; an effect the other way counts as inactive or inconclusive. Potency is read from the fitted curve at half-maximal effect.

SMILES | Rab9 prom act | SMN2 splice enh | ELG1 genotoxic | FLuc counter | NPC1 prom act
COn1c(-c2ccccc2)nc2ncccc21 | 8.9% | · | 0.0% | -2.2% | -4.2%
COc1cc(C(=O)Nc2ccc(N(C)C)cc2)cc(OC)c1OC | 23.6% | · | ? | 3.01µM* | 3.6%
CN1CCN(S(=O)(=O)c2ccc(NC(=O)c3ccc(Br)s3)cc2)CC1 | -6.3% | 12.3% | 3.6% | -0.8% | -2.8%
CCOc1ccccc1NC(=O)COC(=O)c1cn(CC)c2nc(C)ccc2c1=O | · | 7.8% | · | -11.8% | ·
COC(=O)c1sccc1NC(=O)Nc1cccc(C(C)=O)c1 | 1.1% | · | 0.5% | 7.57µM* | 2.5%
O=C(Nc1cnc2ccccc2c1)N1CCOCC1 | 25.4% | ? | ? | ? | ?
Cc1cc(C)c2c(=O)n(CC(=O)Nc3ccc(Cl)cc3)sc2n1 | 2.3% | · | -0.5% | 7.57µM* | -1.3%
O=C(Cc1ccc(Cl)cc1)Nc1cccc(C(=O)Nc2ccccc2C(=O)O)c1 | -6.7% | · | 0.8% | -19.4% | -4.1%
COc1ccc(CS(=O)(=O)CC(C)(O)c2ccccc2Cl)cc1 (centres undefined) | -0.4% | · | 0.2% | 0.8% | 2.4%
CCN(CC)c1ccc(/C=N/N2C(=O)c3ccccc3C2=O)c(O)c1 | 23.4% | ? | -3.6% | ? | 21.0%
O=C(Nc1ccc(S(=O)(=O)C(F)F)cc1)c1cccc(S(=O)(=O)N2CCOCC2)c1 | -6.6% | -51.0% | -29.3% | -0.2% | 0.5%
CC(=O)c1cccc(NC(=O)c2sc3nc4c(cc3c2N)CCCC4)c1 | · | 16.9% | · | 0.536µM* | ·
CCS(=O)(=O)n1nc(-c2ccco2)nc1NCc1ccc(C(C)C)cc1 | · | · | · | -2.7% | ·
Fc1ccc(NC(=S)N2N=CCC2c2ccccc2)cc1 (centres undefined) | 18.5% | 9.7% | 23.1µM* | ? | 22.3%
O=C(COC(=O)C12CC3CC(CC(O)(C3)C1)C2)Nc1ccc(Br)cc1F | 3.55µM* | · | ? | · | ?
Cc1ccc(N/C=C/C(=O)c2ccc(C)cc2)cc1 | 1.58µM* | · | ? | 0.757µM* | 1.41µM*
Cc1ccc(CC(=O)Nc2nc3ccccc3s2)cc1 | ? | 5.8% | 3.1% | 19µM* | ?
Cc1ccc(NC(=O)CCSc2ccccn2)cc1 | 3.16µM* | 14.1µM* | ? | 6.01µM* | 3.55µM*
COc1ccc(CNC(=O)Nc2cccc3ccccc23)cc1 | 18.9% | -0.3% | 0.0% | -17.0% | 2.2%
CCOC(=O)c1csc(NC(=O)c2ccccc2)n1 | 1.78µM* | 11.2µM* | 8.2µM* | 12µM* | 3.16µM*
Cc1ccc(Nc2nc3nonc3[nH]c2=O)cc1C | 26.0% | 12.6% | 6.9% | 12µM* | 18.1%
CC1CN(C(=O)N2CCCCC2)CCN1C(=O)N1CCCCC1 (centres undefined) | 0.1% | · | -0.2% | 1.1% | 1.6%
O=C(Nc1ccc2nc(SCC(=O)N3CCc4ccccc43)sc2c1)c1ccc(F)cc1 | · | · | · | -18.0% | ·
Cc1ccc(-n2ncc(C(=O)NCc3ccccc3C)c2-n2cccc2)cc1 | · | · | · | -18.8% | ·
COc1cccc(NC(=O)COc2ccccc2)c1 | 19.1% | · | ? | ? | ?
SMILES | Rab9 prom act | SMN2 splice enh | ELG1 genotoxic | FLuc counter | NPC1 prom act
O=C(COc1ccc(Cl)cc1Cl)N1CCCN(C(=O)COc2ccc(Cl)cc2Cl)CC1 | -2.2% | -34.1% | -12.4% | -9.2% | -1.6%
CC(=O)Nc1ccc(-c2csc(N/N=C\c3ccncc3)n2)cc1 | 14.7% | · | -5.9% | 7.57µM* | 17.7%
CCCOc1cccc(C(=O)Nc2ccc(-c3nc4ccccc4s3)c(Cl)c2)c1 | · | 11.0% | · | -8.9% | ·
CCOC(=O)N1CCC(N2Cc3cccc(C(=O)O)c3C2=O)CC1 | 2.2% | 0.3% | -7.3% | 1.4% | 2.0%
c1ccc2c(c1)Nc1nccnc1S2 | 20.5% | ? | ? | 23.9µM* | 10.2%
Fc1ccc(/C=C/c2nnc(-c3cccs3)o2)cc1 | 1.12µM* | 12.6µM* | 10.3µM* | 2.69µM* | 2.24µM*
O=[N+]([O-])c1cnc2nc(-c3ccncc3)nn2c1O | 1.3% | -6.1% | -0.8% | 21.3µM* | 0.2%
Cc1cccc2c1cnn2C(=O)Nc1ccc(Br)cc1F | ? | · | 4.7% | ? | 0.282µM*
O=C(NCCC1=CCCCC1)c1cnccn1 | 3.16µM* | 11.2µM* | 14.6µM* | ? | ?
O=C(O)CC/C(=C\c1ccc(Cl)c([N+](=O)[O-])c1)c1nc2ccccc2s1 | -10.6% | -0.4% | -4.2% | 7.5% | -4.8%
CCc1nc2sc3c(c2c(=O)n1N)CCC3 | -5.3% | -17.6% | -2.2% | 2.6% | 0.4%
O=C(NCCc1ccc(Cl)cc1)Nc1cccc(Cl)c1 | -1.2% | -21.6% | -10.8% | ? | -0.3%
CC(C)OC(=O)[C@@H]1CC[C@H](C)[C@@H](CCC[C@@H]2CC=C[C@H](CC#N)O2)O1 | · | 5.9% | · | · | ·
Cc1ccc(Cl)cc1N1CCN(c2ncnc3c2nc2n3CCCCC2)CC1 | · | · | · | -1.6% | ·
COc1ccc(S(=O)(=O)N/N=C(/C)c2ccco2)cc1 | 2.51µM* | · | ? | 16.9µM* | ?
COC(=O)Cc1[nH]n(-c2ccccc2)c(=O)c1C(C)=Nc1ccccc1 | 3.16µM* | -14.2% | 10.1% | ? | ?
C=C(C)CN1CCN(c2ccc(N3C(=O)CCCC3=O)cc2[N+](=O)[O-])CC1 | 19.9% | 1.2% | · | 7.4% | -1.8%
CCOc1ccc(N/C=C/C(=O)c2ccc(OC)c(OC)c2)cc1 | 4.47µM* | · | 18.3µM* | 3.01µM* | 3.16µM*
COc1ccc2nc(-c3ccccc3)[nH]c2c1 | 1.58µM* | 6.31µM* | 1.3µM* | 2.13µM* | 2.82µM*
O=C(CCSc1nnnn1-c1ccccc1)N1CCOCC1 | 11.7% | 29.7% | 10.9% | -3.8% | 11.4%
O=C(OCC(=O)N1CCc2ccccc21)c1c2c(nc3ccccc13)CCCC2 | 21.2% | · | -18.7% | 6.75µM* | 8.0%
O=C(/C=C/Nc1ccccc1Br)c1ccccn1 | · | ? | · | 0.0757µM* | ·
Cc1onc(-c2ccccc2)c1-c1csc(N/N=C/c2ccccc2)n1 | 0.3% | · | -7.5% | -8.6% | -2.0%
Cc1[nH]c2ccccc2c1/C=N/Nc1nc(Nc2ccc(F)cc2)nc(N2CCOCC2)n1 | -1.0% | -13.0% | -9.6% | 16.9µM* | 0.8%
NC(=O)c1ccc(/C(N)=N/S(=O)(=O)c2cc(C(F)(F)F)cc(C(F)(F)F)c2)cc1 | -7.3% | · | -4.5% | 1.4% | 0.4%
NC(=NCCc1ccccc1)c1cccc([N+](=O)[O-])c1 | 2.5% | · | -0.5% | 1.3% | -0.2%
CC(=O)OCC(=O)[C@]12OC(C)(C)O[C@@H]1C[C@H]1[C@H]3CC=C4C[C@@H](O)CC[C@]4(C)[C@H]3CC[C@]12C | · | -1.4%[9.22 µM] | · | · | ·
